# Pf growth 96h: P. falciparum growth inhibition at 96 hours | P. falciparum luciferase reporter growth, 96 h | Potency, µM (highest dose often 28.7 µM), for inactives: at the highest dose activity change, negative = inhibition, actives largely listed as inhibitors | hit rate 6.9% among 320,000 | AID 504834; note: potency is the fitted concentration of half-maximal effect; % is set by controls: 0 for no effect and ±100 for the full control effect
#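 Luminescence readout: decreased luciferase signal marks inhibited growth of reporter-expressing P. falciparum in infected red cells (2% hematocrit, 0.05% parasitemia final), exposed to compound two generations (96 h, 37 C, 5% CO2).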
# HCV inh: inhibitors of hepatitis C virus infection. hit rate 3.4% among 340,000. Huh7.5.1 HCVcc-Cre infection, luciferase reporter, 44 h. AID 651820. Potency, µM (highest dose often 41.8 µM), for inactives: at the top dose activity change, negative = inhibition, most hits filed as inhibitors; note: potency is the fitted concentration of half-maximal effect; % is set by controls: 0 for no effect and ±100 for the full control effect
#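 Reporter virus HCVcc-Cre (~0.5 moi) infects cells exposed to compound; seeding density 1,000 cells/well with 4 h settling beforehand. Luminescence, 15 sec read, taken 44 h post-infection following a 15 min RT substrate incubation.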
# AMA1 RON2 block: inhibitors of Plasmodium falciparum AMA1-RON2 interaction | AlphaScreen AMA1-biotinylated RON2 peptide binding | Potency, µM (titrated, usually from 58.2 µM), for inactives: at the highest dose activity change, negative = inhibition, most hits filed as inhibitors | hit rate 0.2% among 360,000 | AID 720542;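 note: potency is the fitted concentration of half-maximal effect; 0% = vehicle wells and -100% = peptide control; nearly all actives have a fitted effect of over 45% in size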
#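 AMA1 (3D7) with his tag at 25 nM final met compounds first, then biotinylated RON2 peptide at 25 nM; detection used donor plus acceptor beads, 10 µg/mL apiece, read by AlphaScreen after 30 min at room temperature.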
# Shiga inhibitor: Shiga toxin inhibition; hit rate 9.2% among 290,000; inhibition, % at 38.7 µM; Vero cells, Shiga toxin protein synthesis inhibition reporter; AID 2315; in the data active = inhibition mostly above about 28%, no sharp cut-off; inactive = mostly below about 43%; note: 0% is about no effect
# Cycloheximide cs: counter-screen for Shiga toxin inhibitors: cycloheximide protein synthesis inhibition; cell reporter, cycloheximide protein synthesis inhibition counterscreen; max response, %; hit rate 12% among 300,000; AID 2314; in the data active = max response mostly above about 13%, no sharp cut-off; inactive = mostly below about 14%; note: read at 38.3 µM for the half of the compounds with a filed dose; 0% is about no effect
# Pf growth 48h: P. falciparum growth inhibition at 48 hours (one generation); Potency, µM (titrated, usually from 28.7 µM), without a hit: at the top dose activity change, negative = inhibition, usual class: inhibitors; hit rate 5.9% among 310,000; P. falciparum luciferase growth in erythrocytes, 48 h; note: potency is the fitted concentration of half-maximal effect; % is set by controls: 0 for no effect and ±100 for the full control effect
#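 In quantitative HTS format, infected erythrocytes bearing luciferase-reporter parasites were treated for a single generation at 37 C. Luminescence after adding detection reagent served as the growth measure.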
# Starred values were filed as active, the others as inactive; ? = inconclusive; . = no result given. Compounds with a hit are over-represented: about 21% of the library has one in this group of screens. Unless noted, calls come from the whole dose curve; as a rule, active = well fitted curve in the direction sought with a large enough effect; inconclusive = small, poorly fitted or top-dose-only effect, or another doubt; inactive = no such curve, though single readings can be large; an effect the other way counts as inactive or inconclusive.
SMILES,Pf growth 96h,HCV inh,AMA1 RON2 block,Shiga inhibitor,Cycloheximide cs,Pf growth 48h
Cc1ccc(OC(C)C(=O)Nc2cccc(S(=O)(=O)N3CCCCCC3)c2)cc1 (stereo not drawn),.,.,-4%,.,.,.
COCCCN1C(=O)C(CC(=O)NCC2CCCCC2)CC(C(=O)N(C)C)=C1C (stereo not drawn),.,.,-6%,.,.,.
O=C(Nc1nc2ccc(F)cc2s1)Oc1ccccc1,0%,27%,7%,34,9,5%
COC(=O)c1ccc2nc(-c3ccc(Cl)cc3)c(Cc3ccsc3)n2c1,.,.,5%,.,.,.
COc1cccc(C2=NNC(=NCc3ccccc3)SC2)c1,0%,-21%,74%,47*,41*,?
COc1ccc(C2CC(c3ccc(Cl)cc3)Nc3nc(NC(=O)c4ccco4)nn32)cc1 (stereo not drawn),13%,-21%,2%,8,-3,9.3µM*
Cc1sc(NC(=O)CSC2=NCCS2)nc1-c1ccccc1,-58%,?,-21%,-11,-3,.
O=C(c1ccc(N2CCN(C3CC(=O)N(Cc4cccs4)C3=O)CC2)cc1)c1cccnc1 (stereo not drawn),?,13µM*,0%,15,-1,?
Cc1ccc(NC(=O)C2CCN(S(=O)(=O)c3ccc4c(c3)NC(=O)C(C)S4)CC2)c(Cl)c1 (stereo not drawn),?,11µM*,2%,10,16*,10µM*
CCN(CC)/C(N)=N/c1nc(C)cc(C)n1,4%,30%,1%,5,-3,-10%
CCSc1nnc(NC(=O)c2ccccn2)s1,11%,?,-6%,60*,45*,2.9µM*
CCCNC(=O)C(=O)NCCC1=CCCCC1,6%,17%,13%,15,15,2%
Cc1ccc(C)c(S(=O)(=O)N2CCN(Cc3ccc(O)c4ncccc34)CC2)c1,4.1µM*,?,30%,-6,-3,-12%
Cc1ccc(Nc2nc(N)nc(CN3CCN(Cc4ccc5c(c4)OCO5)CC3)n2)cc1C,22%,?,-15%,-5,0,?
Cc1occc1C(=O)NC1CCCCCCC1,61%,38%,-21%,60*,40*,77%
CCn1c(SCC(=O)Nc2oc(C)c3c(C)n[nH]c(=O)c23)nnc1-c1ccco1,.,.,33%,.,.,.
COCCN(CC(=O)Nc1cccc(C)c1C)C(=O)c1oc2c(Cl)cccc2c1C,?,?,8%,.,.,9.3µM*
CC(C)(C)OC(=O)N1CSC[C@H]1C(=O)NC[C@H](CC(=O)O)c1ccc(Cl)cc1,18%,-1%,2%,5,2,1%
COc1ccc(C(=O)NC(C)C2CC3CCC2C3)cc1 (stereo not drawn),?,16%,0%,15,11*,7%
CC1CCN(c2ccccc2NC(=O)c2ccc(Br)o2)CC1,24%,.,?,-18,0,-1%
CC(C)C[C@H](NC(=O)c1ccc(NCc2cnc[nH]2)cc1-c1cccc2ccccc12)C(=O)O,.,.,.,-9,-7,.
Cc1ccc(O)c(C2=Nc3ccccc3N=C(c3cccc([N+](=O)[O-])c3)C2)c1,-22%,?,-15%,67*,38*,?
CC1CC(C)CN(CCCNC(=O)c2ccc3nc(N4CCCCC4)sc3c2)C1 (stereo not drawn),64%,?,3%,15*,17*,-7%
CSCCC(C(=O)Nc1c(C)cccc1C)N1CCN(C/C=C/c2ccccc2)CC1 (stereo not drawn),.,.,-22%,.,.,.
NC(Cc1ccccc1)c1nc(-c2ccccc2)no1 (stereo not drawn),29%,4%,30%,38*,30*,144%
SMILES,Pf growth 96h,HCV inh,AMA1 RON2 block,Shiga inhibitor,Cycloheximide cs,Pf growth 48h
Clc1ccc(OCCn2cnc3ccccc32)c(Cl)c1,?,-23%,7%,64*,41*,-83%
O=c1cc(-c2ccc(Cl)cc2)[nH]c2ccccc12,2.1µM*,-1%,7%,21,1,1.5µM*
Cc1cccc(Cl)c1NC(=S)N1CCN(c2ccc([N+](=O)[O-])cn2)CC1,1.7µM*,?,2%,-8,-3,1.7µM*
Cc1ccc(NS(=O)(=O)c2c(F)cc(F)c(Cl)c2F)cc1S(=O)(=O)N1CCOCC1,.,2%,-12%,.,.,.
CCOC(=O)c1c(C)[nH]c(C(=O)OCC(=O)NCc2ccco2)c1C,.,.,-11%,.,.,.
C=CCn1c(SCC(=O)NC2CCCC2)nnc1-c1ccncc1,?,10%,3%,-15,-1,4%
Cc1ccc(Cl)cc1N1CCN(C(=O)COc2ccc(S(=O)(=O)NC(C)C)cc2)CC1,?,10µM*,-1%,-9,-5,.
CCN(CC)C(=O)c1nc(-c2cccc3ccccc23)no1,.,.,24%,.,.,.
Clc1cccc(Cl)c1C[n+]1ccc2ccccc2c1,32%,?,-4%,3,0,2.1µM*
Cn1c(S(=O)(=O)c2ccc([N+](=O)[O-])cc2)nc(Br)c1Br,9.3µM*,-15%,-7%,7,3,?
COc1cccc(CN(C)C(=O)c2cc(-c3cccs3)nc3ccccc23)c1,?,?,-14%,-4,1,?
O=C(CSc1nc(-c2cccs2)cc(C(F)(F)F)n1)NCCCN1CCOCC1,0%,?,-1%,14,-2,1%
CC1c2ccsc2CCN1C(=O)NC(=O)c1ccc(Cl)cc1 (stereo not drawn),?,-20%,7%,16,1,-5%
Clc1ccccc1OCCN1CCCCC1,4%,-1%,-12%,-3,1,7%
CC(N=C1NS(=O)(=O)c2ccccc21)C(=O)N1CCc2ccccc2C1 (stereo not drawn),51%,-1%,4%,46*,19*,234%
CCCCn1c(CN2CCN(c3cccc(Cl)c3)CC2)nc2c1c(=O)[nH]c(=O)n2C,35%,?,-3%,-12,-3,?
Cn1c(=O)[nH]c(=O)c2c1nc(CN1CCOCC1)n2Cc1ccccc1,?,16%,10%,29,-2,4%
CCCCOc1ccc(/C(N)=N/O)cc1,?,?,-2%,82*,43*,99%
Cc1ccc(-c2cc(C(=O)NCCCN3CCCC3)c3ccccc3n2)cc1C,?,22µM*,-5%,31,9,5.2µM*
O=C(NCC(=O)N1CCC(Cc2ccccc2)CC1)c1ccc(Cl)cc1,13µM*,?,8%,7,1,0%
COc1ccc(/C=N/N=C/c2ccc(OC)c(O)c2)cc1O,7%,6%,0%,55,36*,?
CCC(C)NS(=O)(=O)c1ccc(S(=O)(=O)Nc2cc3c(cc2C(C)=O)OCO3)cc1 (stereo not drawn),9.3µM*,14µM*,-6%,-3,-3,20%
